# Screening results deposited in PubChem by Center for Chemical Genomics, University of Michigan.
# Many of the other results were omitted from the sample, so hits are more common in it than they were.
# Dicer processing: human Dicer pre-microRNA cleavage inhibition; cat-ELCCA pre-miR-21 Dicer processing, chemiluminescence; stronger effect = higher value; z-score at 25 µM; 47,000 compounds, 6% hits; AID 1347074; in the data active = z-score above about 3, passing the limit was not always enough;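 also: plate controls were vehicle for no effect and no enzyme for full effect; higher signal means more uncleaved substrate so more Dicer inhibition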
# An asterisk follows results filed as active.
SMILES,Dicer processing
COc1ccc(C2CC(=O)C3=C(C2)Nc2nc4ccccc4n2C3c2ccco2)cc1 (stereo unspecified),-0.8
CCOC(=O)C1=C(C)NC2=C(C(=O)CCC2)C1c1ccccc1Br (stereo unspecified),0.61
COC(=O)c1cc(NS(=O)(=O)c2ccc(Br)cc2)cc(C(=O)OC)c1,3.9*
Nc1ccc2nc(-c3cccnc3)[nH]c2c1,0.6
CCCCCCCC/C=C\CCCCCCCC(=O)NCCc1ccc(O)c(O)c1,1.09
Cc1nnc2n1NC(c1ccc(Cl)cc1)C(C(=O)NCC1CCCO1)S2 (stereo unspecified),2.39
O=C(O)C1C2CCCC(CC2)C1C(=O)O (stereo unspecified),-0.07
N#CC1=C(Nc2ccccc2Cl)SC(c2ccncc2)NC1=O (stereo unspecified),0.01
Cn1c(-c2ccccc2)cnc1NCc1cccc(Br)c1,4.44*
Cc1ccc(-c2csc3nnc(SCC(=O)Nc4nsc(-c5ccccc5)n4)n23)cc1,4.59*
Cn1nccc1NC(=O)Nc1cc(Cl)cc(Cl)c1,-0.4
CCOC(=O)NC(=S)Nc1ccc(C(C)(C)C)cc1Cl,2.68
C#CCSc1n[nH]c(-c2cc(Cl)cc(Cl)c2)n1,-1.28
COCc1nnc(NC(=O)c2ccco2)s1,0.86
N#CC(C(=O)c1cccc(C(F)(F)F)c1)=C1SCCCCS1,0.81
Cc1[nH]c2ccccc2c1C(=O)CSc1nnc(-c2cccs2)n1C,0.7
O=C1CC(NCCc2ccc(Cl)cc2)C(=O)N1c1ccc(Br)cc1 (stereo unspecified),4.59*
ONC=Nc1cc(Cl)c(-n2cccc2)cc1Cl,-0.78
c1ccc2nc(N3CCOCC3)c(N3CCOCC3)nc2c1,-0.17
O=C1CC(c2cccc(Cl)c2)c2c(n[nH]c2-c2ccccc2)N1 (stereo unspecified),0.47
CN(NC(=O)c1ccc(Cl)cc1)c1ncc(Cl)cc1C(F)(F)F,3.05
CCn1cc(C(=O)NNC(=S)Nc2ccc(Cl)cc2)c(=O)c2cc(C(F)(F)F)ccc21,0.46
CC(C)(O)C#Cc1ccc(/C=N/Nc2cccc(C(F)(F)F)n2)cc1,1.44
Cc1c(S(=O)(=O)c2ccc(Cl)cc2)csc1C(=O)O,-1.87
O=C(O)CS(=O)(=O)/C=C/c1ccccc1,18.6*
SMILES,Dicer processing
CN1C2C=C(N(CCc3ccccc3)C(=O)c3ccccc3)CC1CC2 (stereo unspecified),3.14*
CCN(CC)c1c([N+](=O)[O-])c(=O)sc2ccccc12,-1.17
CC(C)N(Cc1ccccc1)C(=O)c1c(F)cccc1Cl,-0.84
Cc1ccc(S(=O)(=O)Nc2cc(C)c(Br)cc2NS(=O)(=O)c2ccc(C)cc2)cc1,7.15
CCOC(=O)C(C)Nc1n[nH]c(=S)[nH]c1=O (stereo unspecified),1.55
CCCCCCc1cc2c(C)cc(=O)oc2cc1O,0.29
CNS(=O)(=O)c1ccc(OC)c(-c2nnc3c4ccccc4c(C)nn23)c1,-0.01
CC(=O)c1ccccc1C(=O)c1ccc(Cl)cc1,58.7*
c1ccc2[nH]c(CN3CCCCC3)nc2c1,-0.54
CCS(=O)(=O)n1nc(-c2ccco2)nc1SCc1ccccc1,2.92
O=C1c2cccc3cccc(c23)C(=O)N1c1ccccc1O,-0.02
CC(NS(=O)(=O)c1cccc(C(F)(F)F)c1)C(C)(C)C (stereo unspecified),0.23
CSc1nc2cc(C)nn2c(N)c1C#N,-0.11
Cc1cc(C)cc(Oc2c(C(F)(F)F)oc3cc(O)ccc3c2=O)c1,0.79
C=CCSc1nc(N)c(C(=O)Nc2ccccc2)cc1C(N)=O,0.17
O=C(Oc1ccc(Cl)c2cccnc12)c1cccnc1,3.48*
COc1ccc(C(C)C)cc1S(=O)(=O)n1ccnc1,-0.22
N#Cc1ccccc1N=Nc1c(O)ccc2ccccc12,1.29
CCOC(=O)c1c(NC(=O)c2ccco2)sc2c1CCC(CC)C2 (stereo unspecified),-3.11
CCOC(=O)c1c[nH]c2c(-c3ccccc3)c(C(F)(F)F)sc2c1=O,0.13
COCCNS(=O)(=O)c1ccc(C)c(-c2nnc3c4ccccc4c(C)nn23)c1,1.36
O=C1CSCC(=O)N1c1ccccn1,7.84*
COc1ccc(-c2nnc(-c3sc4ccccc4c3Cl)o2)cc1,0.59
O=C(Nc1ccccn1)c1cccc(C(=O)Nc2ccccn2)n1,3.55*
FC(F)(F)c1c2c(nc3cc(-c4cccs4)nn13)-c1ccccc1C2,-0.63
Cn1c(=O)c2c(nc(Oc3ccc(Br)cc3Br)n2Cc2ccccc2)n(C)c1=O,-0.77
